The record followed here is PubChem BioAssay (Tox21).

A short description of experiment [1]: qHTS assay for small molecule agonists of the p53 signaling pathway - cell viability (AID 651633; calls by dose curve;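 also: p53RE-bla HCT reporter cells with a stable beta-lactamase p53 reporter; series mostly up to about 83 µM; nearly all actives have a fitted effect of over 30% in size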). The gist of the method:
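p53RE-bla cells, seeded at 4,000 per well and rested 5 h at 37 C/5% CO2, received compounds in DMSO for 16 h at 37 C. CellTiter-Glo was then added, and luminescence was read after 30 min at room temperature to gauge cytotoxicity.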
Background: Quantitative high-throughput screening tests each substance at several concentrations.

Experiment [2] in a line: qHTS assay to test for compound auto fluorescence at 460 nm (blue) in HEK293 cells (AID 720678). The gist of the method: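 Blue-channel (Ex/Em 405/460 nm) intensity measured in HEK293 cultures after overnight compound exposure at 37C; signal expressed relative to triamterene. Cells plated 2,000 per well in 10% dialyzed FBS medium and allowed 4-5 hr to attach.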
The nature of experiment [3]: qHTS assay to test for compound auto fluorescence at 590 nm (red) in HEK293 cells (AID 720679). The gist of the method:
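Red-channel autofluorescence (Ex/Em 540/590 nm; Rose Bengal sodium reference) was measured after overnight 37C, 5% CO2 exposure of attached HEK293 cells, 2,000 per well in medium with 10% dialyzed FBS.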

Experiment [4] is described as follows: qHTS assay to test for compound auto fluorescence at 535 nm (green) in HEK293 cells (AID 720680).
A short description of experiment [5]: qHTS assay to test for compound auto fluorescence at 590 nm (red) in HepG2 cell free culture (AID 720684). The gist of the method: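 Ex 540 / Em 590 nm read of compound in cell-free MEM (10% FBS). Rose Bengal sodium reference.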
A short description of experiment [6]: qHTS assay for identifying genotoxic compounds that show differential cytotoxicity against isogenic chicken DT40 cell lines with known DNA damage response pathways - wild type cell line (AID 743012). Also: nearly all actives have a fitted effect of over 60% in size. Also: potency is read from the fitted curve at half-maximal effect. The gist of the method:
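Viability of DNA repair-proficient chicken DT40 cells was assessed by CellTiter-Glo luminescence following 40 h compound exposure at 37 C/5% CO2.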

Experiment [7] in a line: qHTS assay for identifying genotoxic compounds that show differential cytotoxicity against isogenic chicken DT40 cell lines with known DNA damage response pathways - Rev3 mutant cell line (AID 743014). Also: nearly all actives have a fitted effect of over 55% in size. Also: potency is read from the fitted curve at half-maximal effect.
Experiment [8] is described as follows: qHTS assay to identify small molecule antagonists of the androgen receptor (AR) signaling pathway - cell viability counter screen (AID 743033; also: nearly all actives have a fitted effect of over 45% in size).
A short description of experiment [9]: qHTS assay to identify small molecule antagonists of the androgen receptor (AR) signaling pathway using the MDA cell line - cell viability counter screen (AID 743041; also: nearly all actives have a fitted effect of over 45% in size). An outline of the steps:
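In this qHTS counter assay, fluorescence intensity after CellTiter-Fluor addition indicated viability of MDA-kb2 AR-luc cells given compounds and R1881 for 16 h at 37C.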

Experiment [10] is described as follows: qHTS assay to identify small molecule antagonists of the thyroid receptor (TR) signaling pathway - cell viability counter screen (AID 743064). Also: nearly all actives have a fitted effect of over 50% in size. Also: potency is read from the fitted curve at half-maximal effect. An outline of the steps: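 Counter screen for cytotoxicity: compound plus T3 (1 nM final) on GH3.TRE-Luc cells, 23.5 h at 37 °C, then fluorescence viability readout with CellTiter-Fluor.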
Experiment [11] in a line: qHTS assay to identify small molecule antagonists of the estrogen receptor alpha (ER-alpha) signaling pathway using the BG1 cell line (AID 743080; calls by dose curve;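 also: BG1 cells stimulated with 17beta-estradiol alongside compound; series mostly up to about 70 µM; nearly all actives have a fitted effect of over 25% in size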). An outline of the steps:
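Luciferase inhibition measured with ONE-Glo after 30 min at RT in BG1Luc4E2 cells given test compounds and 17beta-estradiol for 21.5 h at 37 C; CellTiter-Fluor viability read in the same wells beforehand.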

Experiment [12] is described as follows: qHTS assay to identify small molecule that activate the aryl hydrocarbon receptor (AhR) signaling pathway - cell viability counter screen (AID 743086). Also: nearly all actives have a fitted effect of over 45% in size. Also: potency is read from the fitted curve at half-maximal effect. The gist of the method: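 HepG2-AhR-luc (HG2L7.5c1) cells, 4000/well, were preincubated 5 h at 37C, exposed to compound in qHTS format for 24 hr at 37C, then given CellTiter-Fluor for 30 min; viability was read as fluorescence in the reporter wells.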

The target in experiment [13] is Peroxisome proliferator-activated receptor gamma (Homo sapiens) (UniProt P37231). The experiment can be described thus: qHTS assay to identify small molecule agonists of the peroxisome proliferator-activated receptor gamma (PPARg) signaling pathway (AID 743094; active = well fitted activation curve with a large enough effect in the signal ratio in the repeat runs, not every such curve was filed as active; the % refers to the signal ratio). The gist of the method:
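Agonism was assessed in a beta-lactamase reporter system, HEK293H cells with a stably integrated UAS-bla construct under PPARg control; the 17 h treatment at 37C preceded a 1 h room-temperature FRET substrate read.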

The target of experiment [14] is Nuclear receptor subfamily 1 group I member 2 (Rattus norvegicus) (UniProt Q9R1A7). As to the kind of experiment: Rat pregnane X receptor (rPXR) activation by small molecules, qHTS assay (AID 1346983). Also: nearly all actives have a fitted effect of over 20% in size. As to conditions: rPXR luciferase reporter cells, One-Glo luminescence, 24 h; max activation: stronger effect = higher value. An outline of the steps: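 Cell-based rPXR luciferase reporter assay, 2,000 cells per well, rested 5hr at 37 C before compound addition in DMSO, then 24 hr at 37 C. One-Glo reagent was added and luminescence read after 30 min at room temperature.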

Experiment [15] in a line: qHTS assay for small molecule agonists of the p53 signaling pathway (AID 651631; calls by dose curve; also: nearly all actives have a fitted effect of over 15% in size). An outline of the steps:
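Stably transfected HCT-116 cells (beta-lactamase behind p53 response elements) get compounds after a 5 h settling period; 16 h later at 37 °C, FRET substrate is loaded and fluorescence read after 2 h.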

Experiment [16] addresses Glucocorticoid receptor (Homo sapiens) (UniProt P04150). As to the kind of experiment: qHTS assay to identify small molecule agonists of the glucocorticoid receptor (GR) signaling pathway (AID 720691; active = well fitted activation curve with a large enough effect in the signal ratio in the repeat runs, not every such curve was filed as active; the % refers to the signal ratio). An outline of the steps: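 Compounds in DMSO, alongside positive controls, were added to GR-bla HeLa reporter cells and incubated 18 h at 37 C; GRE-driven beta-lactamase was detected by fluorescence after 2 h with FRET substrate at room temperature.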

The target of experiment [17] is Estrogen receptor (Homo sapiens) (UniProt P03372). As to the kind of experiment: qHTS assay to identify small molecule agonists of the estrogen receptor alpha (ER-alpha) signaling pathway (AID 743075; calls by dose curve;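 also: HEK293 GripTite cells with ER-alpha and UAS-driven beta-lactamase reporter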).
The target is the same in experiment [18]. The experiment can be described thus: qHTS assay to identify small molecule agonists of the estrogen receptor alpha (ER-alpha) signaling pathway using the BG1 cell line (AID 743079). Also: nearly all actives have a fitted effect of over 20% in size.
In experiment [19] the target is Nuclear receptor subfamily 1 group I member 2 (Homo sapiens) (UniProt O75469). The experiment can be described thus: Human pregnane X receptor (PXR) activation by small molecules, qHTS assay (AID 1346985). Also: nearly all actives have a fitted effect of over 40% in size. Also: potency is read from the fitted curve at half-maximal effect. The gist of the method: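 DPX-2 cells (HepG2 co-transfected with a PXR response element and a CYP3A4-promoter luciferase construct) were seeded at 2,000 per well, rested 5 hr at 37C, then exposed to DMSO-dissolved compounds for 24 hr. Activation was read as luciferase luminescence.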

Experiment [20] shares this target. The experiment can be described thus: CYP3A4 induction through human pregnane X receptor (PXR) by small molecules, qHTS assay (AID 1346984). Also: nearly all actives have a fitted effect of over 40% in size. Also: potency is read from the fitted curve at half-maximal effect. The gist of the method: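 Cells (DPX-2; HepG2 with PXR element plus CYP3A4-promoter luciferase) settled 5hr, then were treated 24hr at 37C. A 3hr, 3uM-final Luciferin-IPA step preceded luminescence measurement with One-Glo.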

SMILES strings stand for the structures. A number with no mark means an inactive call. Records with an inconclusive call do not appear. Activity calls are given as the source filed them. Unless noted, calls follow the shape of the dose curve; as a rule, active = well fitted curve in the direction sought with a large enough effect in the repeat runs; inconclusive = weak or mixed curves; inactive = no such curve, though single readings can be large; an effect the other way counts as inactive or inconclusive.
% is scaled to controls: 0 for no effect and ±100 for the full control effect.

Estrogen receptor (Homo sapiens), sequence (P03372 whole entry, looked up): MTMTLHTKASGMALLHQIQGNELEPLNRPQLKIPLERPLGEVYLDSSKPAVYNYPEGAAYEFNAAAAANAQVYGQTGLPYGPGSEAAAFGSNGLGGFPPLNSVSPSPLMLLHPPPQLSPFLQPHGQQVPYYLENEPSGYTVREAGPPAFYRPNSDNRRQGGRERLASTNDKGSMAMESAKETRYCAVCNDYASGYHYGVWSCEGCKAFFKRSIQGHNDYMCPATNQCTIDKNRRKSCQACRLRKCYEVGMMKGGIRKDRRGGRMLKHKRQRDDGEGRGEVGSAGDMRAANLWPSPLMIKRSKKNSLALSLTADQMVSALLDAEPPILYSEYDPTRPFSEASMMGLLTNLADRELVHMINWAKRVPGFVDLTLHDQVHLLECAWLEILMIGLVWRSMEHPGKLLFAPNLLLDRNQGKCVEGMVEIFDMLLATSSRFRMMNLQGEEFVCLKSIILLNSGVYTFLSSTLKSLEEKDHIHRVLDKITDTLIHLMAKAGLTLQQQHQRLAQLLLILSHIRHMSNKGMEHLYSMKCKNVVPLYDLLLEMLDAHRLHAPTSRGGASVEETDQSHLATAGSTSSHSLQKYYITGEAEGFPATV
Peroxisome proliferator-activated receptor gamma (Homo sapiens), sequence (P37231 whole entry, looked up): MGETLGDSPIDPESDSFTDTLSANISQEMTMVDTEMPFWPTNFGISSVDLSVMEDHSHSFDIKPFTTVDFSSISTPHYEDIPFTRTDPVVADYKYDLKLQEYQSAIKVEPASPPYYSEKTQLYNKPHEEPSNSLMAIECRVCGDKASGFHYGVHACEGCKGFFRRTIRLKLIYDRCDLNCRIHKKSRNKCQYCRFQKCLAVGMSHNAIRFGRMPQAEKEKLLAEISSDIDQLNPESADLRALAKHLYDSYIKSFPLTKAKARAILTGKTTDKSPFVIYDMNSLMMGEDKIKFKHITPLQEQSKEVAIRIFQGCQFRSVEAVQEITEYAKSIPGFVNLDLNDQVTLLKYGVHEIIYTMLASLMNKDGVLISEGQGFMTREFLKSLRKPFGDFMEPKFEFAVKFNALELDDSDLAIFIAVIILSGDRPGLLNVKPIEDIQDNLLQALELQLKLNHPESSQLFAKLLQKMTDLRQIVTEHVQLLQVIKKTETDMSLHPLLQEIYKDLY
Glucocorticoid receptor (Homo sapiens), sequence (P04150 whole entry, looked up): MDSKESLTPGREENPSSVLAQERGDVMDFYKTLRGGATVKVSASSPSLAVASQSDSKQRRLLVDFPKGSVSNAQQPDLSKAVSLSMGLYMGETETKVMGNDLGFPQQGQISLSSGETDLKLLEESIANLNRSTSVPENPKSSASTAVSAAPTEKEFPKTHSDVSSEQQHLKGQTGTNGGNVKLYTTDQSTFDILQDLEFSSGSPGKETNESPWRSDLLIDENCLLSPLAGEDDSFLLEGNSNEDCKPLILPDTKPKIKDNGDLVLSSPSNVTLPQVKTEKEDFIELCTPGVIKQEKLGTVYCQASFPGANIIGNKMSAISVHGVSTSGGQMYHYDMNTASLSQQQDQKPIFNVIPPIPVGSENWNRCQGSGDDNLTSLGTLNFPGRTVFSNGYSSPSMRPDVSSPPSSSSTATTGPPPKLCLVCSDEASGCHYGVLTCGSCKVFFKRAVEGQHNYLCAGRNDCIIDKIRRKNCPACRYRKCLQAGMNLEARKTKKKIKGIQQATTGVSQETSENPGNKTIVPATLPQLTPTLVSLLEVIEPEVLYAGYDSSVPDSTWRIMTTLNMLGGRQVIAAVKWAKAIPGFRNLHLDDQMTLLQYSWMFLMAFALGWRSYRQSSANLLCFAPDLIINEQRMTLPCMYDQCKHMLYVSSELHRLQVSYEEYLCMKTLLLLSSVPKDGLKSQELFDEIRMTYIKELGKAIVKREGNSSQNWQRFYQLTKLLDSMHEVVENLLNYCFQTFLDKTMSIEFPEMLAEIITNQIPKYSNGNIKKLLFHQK
Nuclear receptor subfamily 1 group I member 2 (Rattus norvegicus), sequence (Q9R1A7 whole entry, looked up): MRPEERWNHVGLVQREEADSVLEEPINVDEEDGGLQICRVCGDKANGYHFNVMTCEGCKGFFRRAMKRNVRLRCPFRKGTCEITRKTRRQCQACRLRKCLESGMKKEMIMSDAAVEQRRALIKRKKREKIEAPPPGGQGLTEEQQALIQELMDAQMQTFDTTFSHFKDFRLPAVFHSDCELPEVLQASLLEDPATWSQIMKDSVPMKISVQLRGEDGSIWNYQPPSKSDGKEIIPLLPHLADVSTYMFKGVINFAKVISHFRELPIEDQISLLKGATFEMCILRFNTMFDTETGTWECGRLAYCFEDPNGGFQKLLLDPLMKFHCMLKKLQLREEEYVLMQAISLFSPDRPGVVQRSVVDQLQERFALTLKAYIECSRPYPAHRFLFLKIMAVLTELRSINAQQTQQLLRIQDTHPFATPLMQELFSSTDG

Turning to `CCC/C=C/C=C/C(=O)O[C@H]1/C(=C/C(=O)OC)C[C@H]2C[C@H]([C@@H](C)O)OC(=O)C[C@H](O)C[C@@H]3C[C@H](OC(C)=O)C(C)(C)[C@](O)(C[C@@H]4C/C(=C/C(=O)OC)C[C@H](/C=C/C(C)(C)[C@]1(O)O2)O4)O3`, the Potency entry in [1], in experiment [2], in experiment [4], in experiment [8], in [9] and in experiment [11] was “inactive” throughout. The Potency entry in [12] and in [13] was “inactive” throughout. Besides, the compound was called inactive in [3] and in [5]. Also, the Potency is 0.0038 µM (active) in experiment [6], 0.0038 µM (active) in experiment [7] and 10.6 µM (active) in experiment [10]. In addition, the max activation in [14] is 2.43%.
Turning to `CNC(C)Cc1ccccc1` (configuration not stated), the Potency result in experiment [15], in experiment [2], in experiment [7], in experiment [8], in experiment [9] and in [12] was “inactive” in each case. For the same compound, the result in [3] and in [5] was inactive.
For the compound `CN1c2ccccc2C(NCCCCCCC(=O)O)c2ccc(Cl)cc2S1(=O)=O` (configuration not stated), the Potency entry in experiment [1], in experiment [2], in experiment [4], in experiment [16], in [8] and in experiment [9] was “inactive” in each case. Further, the Potency result in [17], in experiment [18], in [11], in [12] and in experiment [13] was “inactive” each time. For the same compound, the call in [3] and in experiment [5] was inactive. Also, the max activation in [14] was -2.51%. The Potency in experiment [19] was 7.94 µM (active).
With `CC(N)Cc1ccc2c(c1)OCO2` (configuration not stated), the Potency result in experiment [15], in [1], in [2], in experiment [4], in [16] and in experiment [6] was “inactive” each time. The Potency result in [7], in experiment [8], in experiment [9], in experiment [10], in experiment [17] and in experiment [18] was “inactive” in each case. Moreover, the Potency entry in experiment [11], in [12] and in [13] was “inactive” each time. Besides, the call in [3] and in experiment [5] was inactive.
As for `O=C1C=C2C=C[C@@H]3C[C@@]2(O1)[C@H]1CCCCN31`, the Potency result in experiment [2], in [4], in [16], in experiment [17] and in [20] was “inactive” each time. The compound was called inactive in [3] and in experiment [5]. Also, the Potency was 7.5 µM (active) in experiment [6], 10.6 µM (active) in [7], 11.9 µM (active) in experiment [10] and 15 µM (active) in experiment [12]. Also, in [14], the max activation was -20.5%.
In the case of `C[C@@H](Cc1ccccc1)NCCC(c1ccccc1)c1ccccc1`, the Potency result in experiment [15], in [1], in [2], in [4], in experiment [8] and in experiment [17] was “inactive” in each case. Moreover, the Potency result in experiment [18] and in [11] was “inactive” each time. For the same compound, the compound was called inactive in [3] and in [5]. Besides, the Potency in experiment [6] was 3.59 µM (active); in experiment [7], 5.07 µM (active); in experiment [10], 11.4 µM (active); in experiment [20], 12.6 µM (active).
On to `CCN1C[C@]2(COC)[C@H](O)C[C@H](OC)[C@@]34[C@@H]5C[C@@]6(O)[C@H](OC(=O)c7ccccc7)[C@@H]5[C@@](OC(C)=O)([C@@H]([C@H](OC)[C@H]23)[C@@H]14)[C@@H](O)[C@@H]6OC`, for which the Potency result in experiment [15], in experiment [1], in experiment [2], in [4], in experiment [6] and in [7] was “inactive” throughout. Besides, the Potency result in experiment [8], in [10], in [17], in [18], in [11] and in experiment [12] was “inactive” throughout. The Potency entry in [13] and in experiment [19] was “inactive” each time. Besides, the result in experiment [3] and in experiment [5] was inactive. The max activation in experiment [14] was -1.75%.
